# Laboratory results reported in PubChem BioAssay (NCATS).
# Records with an inconclusive call do not appear. Activity calls are given as the source filed them. Calls come from the whole dose curve; as a rule, active = well fitted cell-killing curve with a large enough effect; inconclusive = small, poorly fitted or top-dose-only effect, or effect the other way; inactive = no such curve, though single readings can be large or run the other way.
# Assay: Quantitative High-Throughput drug screen in 47 multiple myeloma cell lines against the NCATS MIPE library collection: KMS28PE_JCRB cell viability assay (AID 1918983); note: nearly all actives have a fitted effect of over 35% in size
# Settings: KMS28PE multiple myeloma viability, CellTiter-Glo ATP, 48 h; series mostly up to 45.8 µM; viability, % of DMSO control: at the top concentration
# Excerpt: PI: Beverly A. Mock Ph.D.
# Laboratory of Cancer Biology and Genetics,
# Center for Cancer Research, National Cancer Institute,
# National Institute of Health, Bethesda, Maryland
# Drug resistance and disease progression are common in multiple myeloma (MM) patients, underscoring the need for new therapeutic combinations. […] We hypothesized that effective combinations would reduce MYC expression and enhance p16 activity. […] These preclinical data identify potentially useful drug combinations for evaluation in drug-resistant MM and reveal potential mechanisms of combined drug sensitivity.
# Described herein is the primary MIPE qHTS used to cherrypick compounds. Validated compounds were then further tested for potential synergistic activiy.
# [1] Peat TJ, Gaikwad SM, Dubois W, Gyabaah-Kessie N, Zhang S, Gorjifard S, Phyo Z, Andres M, Hughitt VK, Simpson RM, Miller MA, Girvin AT, Taylor A, Williams D, D'Antonio N, Zhang Y, Rajagopalan A, Flietner E, Wilson K, Zhang X, Shinn P, Klumpp-Thomas C, McKnight C, Itkin Z, Chen L, Kazandijian D, Zhang J, Michalowski AM, Simmons JK, Keats J, Thomas CJ, Mock BA. Drug combinations identified by high-throughput screening promote cell cycle transition and upregulate Smad pathways in myeloma. Cancer Lett. 2023 Aug 1;568:216284. doi: 10.1016/j.canlet.2023.216284. Epub 2023 Jun 24. PMID: 37356470; PMCID: PMC10408729.
# SEQUENCE No. (e.g., 1, 2, 3, etc.); […] (e.g., Cells, Incubation, Reagent, etc.); VALUE and DESCRIPTION.
# 1; Cells; 5 uL; white, solid bottom 1536-well Greiner assay plate.
# 2; Compounds; 23 nL; Kalypsis pin tool (Wako USA) equipped with a 1536-well pin head to transfer to the assay plates.
# 3; Incubation; 48 hours; 37C incubation.
# 4; Reagent;5uL; CellTiter Glo (Promega).
# 5; Detector; 425V; Luminescence; Viewlux PerkinElmer.
# NOTES (numbers refer to Sequence numbers above)
# 1. The cell-based screening methods employed in this study were like those previously published. Briefly, the corresponding myeloma cell lines were screened in 1,536-well plates with 500 cells, 5-uL per well for inhibition of cell viability (assessed by measuring ATP levels with CellTiterGlo).
# 2. NCATS MIPE 4.0 library of approved and investigational drugs were added using the Kalypsis pin tool. Wells treated with DMSO only for 100% viability and media only for 0% viability were used as controls.
# 3. The assay plates were covered and incubated for 48 hours in a 37C, 5% CO2 incubator with controlled humidity.
# 4. After 48 hours, CellTilter-GloTM luminescent substrate mix (Promega) reagent was added to the assay plate and plates we incubated for 5 min at room temperature.
# 5. Signal was measured as median relative luminescence units on a ViewLux (PerkinElmer) multiplate reader.
# [1] Heske CM, Davis MI, Baumgart JT, Wilson K, Gormally MV, Chen L, Zhang X, Ceribelli M, Duveau DY, Guha R, Ferrer M, Arnaldez FI, Ji J, Tran HL, Zhang Y, Mendoza A, Helman LJ, Thomas CJ. Matrix Screen Identifies Synergistic Combination of PARP Inhibitors and Nicotinamide Phosphoribosyltransferase (NAMPT) Inhibitors in Ewing Sarcoma. Clin Cancer Res. 2017 Dec 1;23(23):7301-7311. doi: 10.1158/1078-0432.CCR-17-1121. Epub 2017 Sep 12. PMID: 28899971; PMCID: PMC6636827.
# Potency is the fitted concentration of half-maximal effect.
Compound,"viability, % of DMSO control",Potency
O=c1ccc2ccc(O)c(O)c2o1,136% (inactive),
CN(C)[C@@H](CCOc1cccc2ccccc12)c1ccccc1,,20.9 µM (active)
CN(C)C(=O)COC(=O)Cc1ccc(OC(=O)c2ccc(N=C(N)N)cc2)cc1,154% (inactive),
COc1cc2c(cc1OC)C1CC(=O)C(CC(C)C)CN1CC2 (stereo not given),101% (inactive),
Cc1nc(-c2ccc(OCC(C)C)c(C#N)c2)sc1C(=O)O,115% (inactive),
O=C(O)c1cccnc1Nc1cccc(C(F)(F)F)c1,116% (inactive),
CN(C)c1ccc(O)c2c1C[C@H]1C[C@H]3[C@H](N(C)C)C(=O)C(C(N)=O)=C(O)[C@@]3(O)C(=O)C1=C2O,,20.9 µM (active)
O=C(NCCO[N+](=O)[O-])c1cccnc1,133% (inactive),
CN(C)c1ccc2nc3ccc(=[N+](C)C)cc-3sc2c1,,5.9 µM (active)
CCCOc1ccc2nc(NC(=O)OC)[nH]c2c1,,0.0066 µM (active)
Clc1ccc2c(N3CCN(CCCN4CCN(c5ccnc6cc(Cl)ccc56)CC4)CC3)ccnc2c1,119% [at 23.2 µM] (inactive),
N[C@@H](Cc1cc(I)c(Oc2cc(I)c(O)c(I)c2)c(I)c1)C(=O)O,104% (inactive),
Nc1nc(N)c(N=O)c(OCC2CCCCC2)n1,,14.8 µM (active)
Cc1ccc(C)c(OCCCC(C)(C)C(=O)O)c1,138% (inactive),
CCCCC(CC)COC(=O)C(C#N)=C(c1ccccc1)c1ccccc1 (stereo not given),124% (inactive),
CCCCCCCCCCCCCCCCCCCCCCO,118% (inactive),
CCCCN(CCCC)CCC(O)c1cc2c(Cl)cc(Cl)cc2c2cc(C(F)(F)F)ccc12 (stereo not given),,23.5 µM (active)
O=C(CCc1ccc(O)cc1)c1c(O)cc(O)cc1O,,0.935 µM (active)
COC(=O)C1=C(C)NC(C)=C(C(=O)OC(C)C)C1c1cccc2nonc12 (stereo not given),,18.7 µM (active)
CC1(C)NC(=O)N(c2ccc([N+](=O)[O-])c(C(F)(F)F)c2)C1=O,,16.6 µM (active)

Compound,"viability, % of DMSO control",Potency
C=C(c1ccc(C(=O)O)cc1)c1cc2c(cc1C)C(C)(C)CCC2(C)C,142% (inactive),
CCCc1cc(=O)[nH]c(=S)[nH]1,129% (inactive),
O=C(c1ccccc1)c1ccc2n1CCC2C(=O)O (stereo not given),129% (inactive),
CC(C)C[C@H](NC(=O)[C@H](Cc1ccccc1)NC(=O)c1cnccn1)B(O)O,,0.0093 µM (active)
CCc1nc(N)nc(N)c1-c1ccc(Cl)cc1,111% (inactive),
C=CCc1cc(OC)c(O)c(C(=O)NCCO)c1,121% (inactive),
CCOC(=O)c1c(C)n(C)c2ccc(O)cc12,130% (inactive),
NS(=O)(=O)c1cc(C(=O)O)c(NCc2ccco2)cc1Cl,96.3% (inactive),
C[C@H](Cc1ccc(O)c(O)c1)[C@@H](C)Cc1ccc(O)c(O)c1,106% (inactive),
COc1c(O)cc2c(c1O)[C@@H]1O[C@H](CO)[C@@H](O)[C@H](O)[C@H]1OC2=O,141% (inactive),
c1ccc2[nH]c(-c3cscn3)nc2c1,121% (inactive),
C[C@@H](c1ncncc1F)[C@](O)(Cn1cncn1)c1ccc(F)cc1F,105% (inactive),
CC(C)c1ccc2oc3nc(N)c(C(=O)O)cc3c(=O)c2c1,102% (inactive),
CC(=O)N1CCN(c2ccc(OC[C@H]3CO[C@](Cn4ccnc4)(c4ccc(Cl)cc4Cl)O3)cc2)CC1,,6.62 µM (active)
CC(S)C(=O)NCC(=O)O (stereo not given),122% (inactive),
CS(=O)(=O)OCCCCOS(C)(=O)=O,,13.2 µM (active)
O=C(O)CCNC(=O)c1ccc(N=Nc2ccc(O)c(C(=O)O)c2)cc1,109% (inactive),
O=P(O)(O)C(O)(Cn1ccnc1)P(=O)(O)O,117% [at 23.2 µM] (inactive),
Cc1ccc(NC(=O)c2ccc(CN3CCN(C)CC3)cc2)cc1Nc1nccc(-c2cccnc2)n1,148% (inactive),
CN1CCC(=C2c3ccccc3CCc3sccc32)CC1,102% (inactive),
